Experiment [1] is described as follows: NCI Yeast Anticancer Drug Screen. Data for the rad50 strain (AID 155).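 Also: 0% = growth of vehicle-only cultures of the same strain.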 To be noted: S. cerevisiae rad50 strain growth inhibition; at 50.0 µM; hits give high values. Summed up: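 Genetically altered yeast (DNA repair pathway); compound treatment; growth inhibition vs vehicle ctrl.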
Experiment [2] can be described thus: NCI Yeast Anticancer Drug Screen. Data for the mec2-1 strain (AID 157). The settings on record: S. cerevisiae mec2-1 strain, at 50.0 µM, hits give high values. In outline: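 Yeast mec2-1 mutant treated with compound. Readout: growth inhibition vs vehicle controls.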
Experiment [3] can be described thus: NCI Yeast Anticancer Drug Screen. Data for the sgs1 mgt1 strain (AID 161).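 Also: 0% = growth of cultures given vehicle only.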 To be noted: S. cerevisiae sgs1 mgt1 strain, at 50.0 µM, hits give high values. In outline: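 Mutant yeast exposed to compound; growth scored against vehicle-only wells.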
Experiment [4] is described as follows: NCI Yeast Anticancer Drug Screen. Data for the cln2 rad14 strain (AID 165).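 Also: 0% = growth equal to vehicle treated cultures.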 To be noted: S. cerevisiae cln2 rad14 strain, at 50.0 µM, hits give high values. In outline: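 cln2 rad14 yeast strain; compound exposure; growth inhibition read vs vehicle controls.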
A short description of experiment [5]: NCI Yeast Anticancer Drug Screen. Data for the bub3 strain (AID 167). To be noted: S. cerevisiae bub3 mutant strain, at 50.0 µM, hits give high values. In outline:
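Yeast carrying a defined mutation is treated with each compound, and growth is compared with that of vehicle-exposed cells to give inhibition.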

The nature of experiment [6]: NCI Yeast Anticancer Drug Screen. Data for the mlh1 rad18 strain (AID 175). The settings on record: S. cerevisiae mlh1 rad18 strain growth inhibition; at 50.0 µM; hits give high values. Summed up: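 Yeast w/ defined DNA-repair lesions; compound exposure; growth vs vehicle controls → % inhibition.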

This is part of a sample that, as a whole, favours compounds with a hit. Of some 79,000 tested, about 15% had one in any assay. Unmarked numbers belong to inactive results. Activity calls are given as the source filed them. Rule as the data show it: active = growth inhibition above about 70%; inactive = the rest.

For `FC(F)(F)c1nnc(-c2ccccc2)nn1`, the growth inhibition is -8.8% in experiment [1]; -16.1% in experiment [2]; -11.4% in experiment [3]; -36.6% in experiment [4]; -14.8% in experiment [5]; -8.5% in experiment [6].

As to `Cc1c(C)c(CO)c(C)c(C)c1CO`, the growth inhibition in experiment [1] is -15.8%; in experiment [2] it was -19.4%; in experiment [3] it was 15.8%; in experiment [4], 4.9%; in experiment [5] it was 12.1%; in experiment [6] it was -2.1%.

`CC(=O)C/C(C)=N\NC(=O)c1ccc([N+](=O)[O-])cc1`: the growth inhibition in experiment [1] is -6.15%; in experiment [2], -16.8%; in experiment [3], 5.65%; in experiment [4] it was 7.35%; in experiment [5], 9.9%; in experiment [6], 19.6%.

As to `O=C1CNC(=O)N1c1ccccc1`, the growth inhibition is 7.35% in experiment [1]; 5.75% in experiment [2]; 4.4% in experiment [3]; -9.2% in experiment [4]; 5.65% in experiment [5]; 3.8% in experiment [6].

`CCOC(=O)/C(=C/O)NC(=O)c1ccccc1`: the growth inhibition in experiment [1] was -10.4%; in experiment [2], 18.8%; in experiment [3], -5.5%; in experiment [4] it was -18.9%; in experiment [5] it was -9.95%; in experiment [6] it was 19.4%.

`CCCCCCCCCCCCNCC(O)c1cc(-c2ccccc2)nc2c(Cl)cc(Cl)cc12` (stereo unspecified): the growth inhibition in experiment [1] is 8.1%; in experiment [2] it was 8.9%; in experiment [3], 31.9%; in experiment [4] it was 29.1%; in experiment [5], -8%; in experiment [6] it was 26.5%.

As to `CCOC(=O)c1cnc2c(ccc3ncccc32)c1Cl`, the growth inhibition is -13.9% in experiment [1]; -7.45% in experiment [2]; 15.8% in experiment [3]; 25.2% in experiment [4]; 7% in experiment [5]; 27.1% in experiment [6].

On to `Cc1ccc(C)c(NC(=O)Oc2ccc(Br)cc2Br)c1`, for which the growth inhibition in experiment [1] was 11.4%; in experiment [2], 5.9%; in experiment [3], 3.4%; in experiment [4] it was -28.1%; in experiment [5] it was -1%; in experiment [6] it was 18.1%.

Consider `COc1ccc(-c2cc(-c3ccccc3)c(C#N)c(=O)[nH]2)cc1`, for which the growth inhibition was 22.9% in experiment [1]; 5.85% in experiment [2]; 17.4% in experiment [3]; 17% in experiment [4]; 6.3% in experiment [5]; 21% in experiment [6].

Regarding `CC(=O)Nc1c(C(N)=O)cnn1-c1ccccc1`, the growth inhibition is 17.9% in experiment [1]; 26.6% in experiment [2]; 17.7% in experiment [3]; -0.2% in experiment [4]; 24.5% in experiment [5]; 36.9% in experiment [6].

Take `N#CC1=C(Nc2ccccc2)SC(c2cccs2)NC1=O` (stereo unspecified): the growth inhibition was 12.4% in experiment [1]; 4.7% in experiment [2]; 20.6% in experiment [3]; 16.5% in experiment [4]; 11.9% in experiment [5]; 23.2% in experiment [6].

In the case of `O=C[c-]1[c-][c-][c-][c-]1.[Fe+2].[c-]1[c-][c-][cH-][c-]1`, the growth inhibition was 44% in experiment [1]; 58.5% in experiment [2]; 57.8% in experiment [3]; 49% in experiment [4]; 51.6% in experiment [5]; 14% in experiment [6].

`Cc1cccc(Cl)c1NC(=O)NCCCN1CCOCC1`: the growth inhibition is 2.8% in experiment [1]; -14.9% in experiment [2]; 6.2% in experiment [3]; 14.1% in experiment [4]; -1.75% in experiment [5]; 6.45% in experiment [6].

As for `CN(C=O)c1ccc(C(=O)O)cc1`, the growth inhibition in experiment [1] is 4.35%; in experiment [2], 11.9%; in experiment [3], -6.25%; in experiment [4] it was 2%; in experiment [5], 17.6%; in experiment [6], 10.6%.

In the case of `N#Cc1cccc(C2SCc3nc4ccccc4n32)c1` (stereo unspecified), the growth inhibition in experiment [1] was -1.1%; in experiment [2] it was -8.9%; in experiment [3] it was 25.9%; in experiment [4], 23.1%; in experiment [5] it was 4.8%; in experiment [6] it was 18.1%.

Turning to `C=C(C)C1CC/C(C)=C/CC[C@]2(C)O[C@H]2CC/C(COC(C)=O)=C\[C@@H]1O` (stereo partly specified), the growth inhibition was -7.9% in experiment [1]; -8.7% in experiment [2]; 2.2% in experiment [3]; 3.65% in experiment [4]; -18.6% in experiment [5]; -54.6% in experiment [6].

In the case of `Cc1ccc(S(=O)(=O)C(=S)N(C)N(C)C)cc1`, the growth inhibition was 18.2% in experiment [1]; 25.4% in experiment [2]; 36.4% in experiment [3]; -12.9% in experiment [4]; 25.4% in experiment [5]; 88% (active) in experiment [6].

For `CSCCCN(CCCSC)CCCSC`, the growth inhibition in experiment [1] was -12.6%; in experiment [2], -12.9%; in experiment [3], -0.3%; in experiment [4], 5.5%; in experiment [5], 4.5%; in experiment [6] it was -26.6%.

On to `Cc1ncc(CO)c(/C=N\Nc2ccc([N+](=O)[O-])cc2[N+](=O)[O-])c1O`, for which the growth inhibition in experiment [1] was -21.4%; in experiment [2], 19.2%; in experiment [3], 9.7%; in experiment [4], -17.7%; in experiment [5], 11.3%; in experiment [6] it was 13.9%.

On to `OCCCCCOCc1ccccc1`, for which the growth inhibition in experiment [1] is 18.9%; in experiment [2], 3.6%; in experiment [3], 42.1%; in experiment [4], 42.8%; in experiment [5] it was -8.65%; in experiment [6] it was 23.3%.

With `Oc1ccccc1CN=Cc1ccccc1`, the growth inhibition was 7.45% in experiment [1]; 4.1% in experiment [2]; -4.25% in experiment [3]; -0.5% in experiment [4]; -27.2% in experiment [5]; 4.85% in experiment [6].
